This is a sample that favours compounds with a hit; in the whole collection about 21% have one here.
Shiga toxin inh – A qHTS for Small Molecule Inhibitors of Shiga Toxin; inhibition, % at 38.7 µM; 9.2% of 290,000 active; Vero cells, Shiga toxin protein synthesis inhibition reporter; AID 2315, 2010; in the data active = inhibition mostly above about 28%, no sharp cut-off; inactive = mostly below about 43%; note: 0% is about no effect
Cycloheximide cs – Cycloheximide Counterscreen for Small Molecule Inhibitors of Shiga Toxin; cell reporter, cycloheximide protein synthesis inhibition counterscreen; max response, %; AID 2314, 2010; 12% of 300,000 active; in the data active = max response mostly above about 13%, no sharp cut-off; inactive = mostly below about 14%; note: read at 38.3 µM for the half of the compounds with a filed dose; 0% is about no effect
Pf growth 48h – Primary qHTS for delayed death inhibitors of the malarial parasite plastid, 48 hour incubation | P. falciparum luciferase growth in erythrocytes, 48 h | 5.9% of 310,000 active | AID 504832, 2011 | Potency, µM (highest dose often 28.7 µM), for the others: top-dose activity change, negative = inhibition, actives largely listed as inhibitors; note: potency is the fitted concentration of half-maximal effect; % is set by controls: 0 for no effect and ±100 for the full control effect
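Luciferase-expressing parasites in RBCs, 2% Hct / 0.1% parasitemia final; RPMI 1640 + 0.5% Albumax; 37 C, 5% CO2, one generation; luminescence read-out, lower signal = inhibition.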
Pf growth 96h – Primary qHTS for delayed death inhibitors of the malarial parasite plastid, 96 hour incubation; P. falciparum luciferase reporter growth, 96 h; Potency, µM (highest dose often 28.7 µM), without a hit: at the top dose activity change, negative = inhibition, most hits filed as inhibitors; 6.9% of 320,000 active; note: potency is the fitted concentration of half-maximal effect; % is set by controls: 0 for no effect and ±100 for the full control effect
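Compounds incubated with erythrocytes infected by luciferase-expressing P. falciparum (2% hematocrit, 0.05% parasitemia final) for 96 hours, 37 C in 5% CO2. Growth inhibition scored as decreased luciferase luminescence.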
Starred values were filed as active, the others as inactive; i = inactive; ? = inconclusive; · = not tested or not shown; ! = repeats disagree. Unless noted, calls come from the whole dose curve; as a rule, active = well fitted inhibition curve with a large enough effect; inconclusive = small, poorly fitted or top-dose-only effect, or another doubt; inactive = no such curve, though single readings can be large or run the other way.

SMILES	Shiga toxin inh	Cycloheximide cs	Pf growth 48h	Pf growth 96h
COc1cc(CCCN2C(N)=NC[C@@H]2Cc2ccc(O)cc2)cc(OC)c1OC	3.0	-3.5	?	2.33µM*
CCOc1ccc(N2C(=O)C(=O)/C(=C(/O)c3ccccc3)C2c2ccccc2[N+](=O)[O-])cc1 (stereo unspecified)	9.1	-1.5	-2.3%	?
CC1(C2CC2)NC(=O)N(CC(=O)Nc2ccccc2F)C1=O (stereo unspecified)	·	·	-7.7%	6.5%
COC(=O)CN1C(=O)[C@@H]2[C@H](C1=O)[C@@H]1CC(C(=O)OC)=C[C@@H](C(=O)OC)C3C1=C(C(=O)[C@@]3(C)NC(=O)c1ccccc1)[C@@H]2C (stereo partly specified)	-7.8	-2.5	·	·
Cc1nnc(SCC(=O)NCc2ccc3c(c2)OCO3)[nH]c1=O	5.8	-0.8	37.4%	0.262µM*
Cc1ccc2nc(-c3ccc(SCC(=O)Nc4nc(C)cs4)nc3)[nH]c2c1	50.5	32.0*	11.6%	0.0%
O=S(=O)(c1ccccc1)c1ccc(N2CCCCCC2)cc1	·	20.8*	?	?
COc1ccccc1CN1C(=O)c2ccccc2C1C(=O)NC1CCC(C)CC1 (stereo unspecified)	-3.9	-2.5	?	?
Cc1ccc(/C=C/C(=O)NCCc2ccccc2)o1	77.2*	40.5*	83.0%	?
CNC(=S)N/N=C(\C)c1ccc2c(c1)OCCO2	35.9	19.1*	33.1%	12.2%
CC1CCC(C(C)C)C(OC(=O)Cn2c(-c3ccc(Br)cc3)[n+](C)c3ccccc32)C1 (stereo unspecified)	7.2	10.9	1.65µM*	?
CCOC(=O)[C@H]1[C@H]2COc3ccc(Cl)cc3[C@@H]2N2C(=O)CN(Cc3ccccc3)C(=O)[C@@]12C	·	·	?	5.86µM*
COc1ccc2nc(NC(=O)C3CCN(C(=O)c4ccc(F)cc4)CC3)sc2c1	24.2	9.1	?	9.28µM*
Cc1ccc(CNC(=O)Nc2ccccc2)cc1	123.4*	33.3*	192.8%	0.0%
O=C(N/N=C/c1ccc2c(c1)OCO2)c1ccccn1	92.9*	39.5*	198.3%	i
O=S(=O)(c1ccc(F)cc1)c1snnc1-c1ccccc1	-2.5	3.8	9.28µM*	?
O=C(Nc1nnc(SCc2ccc(Cl)cc2)s1)C1CC(=O)N(Cc2ccccc2)C1 (stereo unspecified)	-13.7	-2.5	19.8%	5.2%
c1ccc(Nc2nc3ccccc3n3cnnc23)cc1	18.3	10.0	27.2%	14.0%
Cc1ccc(C(=O)NC2CCCCCC2)cc1S(=O)(=O)N1CCOCC1	30.1	28.0*	-27.3%	-20.4%
O=C(Nc1ccc(CN2CCOCC2)cc1)c1cccc(F)c1	81.5*	51.9*	149.2%	7.7%
Cc1ccc(NS(=O)(=O)c2ccc3c(c2)NC(=O)CCS3)cc1C	14.3	2.2	13.1µM*	?
COc1cc(SC)ccc1C(=O)NC1CCCc2ccccc21 (stereo unspecified)	-2.3	8.4	-4.5%	-25.6%
O=C(O)c1ccc(N2C(=O)c3cccc(Oc4ccc(Cl)cc4)c3C2=O)cc1	1.0	-1.3	-3.0%	0.0%
COc1ccccc1NC(=S)N/N=C/c1cccc(C)c1	17.4	23.3*	0.0%	-60.4%
O=C(NC1CCCCCC1)c1ccc(OCC2CCCO2)cc1 (stereo unspecified)	59.4*	23.6*	50.9%	89.1%
SMILES	Shiga toxin inh	Cycloheximide cs	Pf growth 48h	Pf growth 96h
CC(=O)OC(C(=O)N1CCN(c2ccc(F)cc2)CC1)c1ccccc1 (stereo unspecified)	-9.2	5.2	31.9%	11.7µM*
Cc1ccc(NC(=S)N(CCCN2CCOCC2)Cc2ccco2)cc1	-8.4	1.4	1.8%	11.7µM*
O=C(Nc1cccc([N+](=O)[O-])c1)c1ccc(CN2CCOCC2)cc1	84.7*	39.0*	145.0%	11.7µM*
Cc1ccc(C(=O)NC2CCN(CCCC(=O)c3ccc(F)cc3)CC2)cc1	-7.6	-3.3	10.4µM*	?
CCOC(=O)[C@H]1[C@H]2COc3ccc(Br)cc3[C@@H]2N2C(=O)c3cc(Br)ccc3NC(=O)[C@@]12C	·	·	?	8.28µM*
Cc1cc(C)cc(NS(=O)(=O)c2ccc3c(c2)c(=O)n(C)c(=O)n3C)c1	3.2	-5.8	11.7µM*	·
Cc1ccccc1-n1c(SCC(=O)Nc2ccccc2Cl)nc2n[nH]c(C)c2c1=N	-3.1	9.7	?	0.0%
C[C@@H]1CN(C(=O)c2nc3ccc(Cl)cn3c2CN[C@H]2CCCCNC2=O)C[C@H](C)O1	40.6	10.4	-24.6%	?
O=C(NCCC(=O)N1CCCC(C(F)(F)F)C1)c1ccccc1Cl (stereo unspecified)	-20.3	0.3	-15.3%	?
COc1cccc(C2C(C(=O)OCc3ccccc3)=C(C)Nc3ncnn32)c1OC (stereo unspecified)	-7.6	-4.9	·	-5.0%
O=C(NCc1ccccc1)c1ccco1	4.4	-2.1	0.2%	?
COc1ccc(C2c3ccc(O)cc3Oc3ncn(CCN4CCOCC4)c(=N)c32)cc1OC (stereo unspecified)	-9.0	-1.1	?	?
CCN1/C(=C/c2ccc3cccc(C)c3[n+]2CC)Sc2ccccc21	9.5	-1.6	?	?
Cc1ccc(Oc2ccc(C(=O)NCc3ccncc3)cc2)cc1	-5.3	-0.7	?	?
CN(C)N1C(N)=C(C#N)C(c2ccc3c(c2)OCO3)C2=C1CC(C)(C)CC2=O (stereo unspecified)	-3.8	-1.8	-15.4%	?
O=C(OCc1ccc(Cl)cc1)c1cccnc1Cl	55.1	17.7*	16.7%	-2.1%
COC(=O)C1(C)NC(c2ccc(O)cc2)C2C(=O)N(c3ccc4c(c3)OCCO4)C(=O)C21 (stereo unspecified)	13.1	-2.0	?	54.5%
COc1ccc2cc3cc(C(=O)Nc4cc(OC)c(OC)c(OC)c4)oc3nc2c1	-8.3	2.8	·	?
OC(C#CCN1CCCCC1)(c1ccccc1)c1ccccc1	-5.8	1.0	5.5%	?
CCCCc1cc(=O)oc2cc(C)cc(OC(C)C(=O)NCC3CCC(C(=O)O)CC3)c12 (stereo unspecified)	-3.4	1.0	?	9.28µM*
CCOC(=S)SCC(=O)Nc1ncc(C)s1	68.2*	39.4*	74.1%	258.8%
CC(C)COC(=O)c1cc(=O)[nH]c2ccccc12	27.7	2.7	-3.4%	-19.7%
CC(=O)Nc1cccc(/C(C)=N/NC(=O)c2ccc3c(c2)OCO3)c1	41.6	25.7*	256.9%	146.7%
Nc1c(-c2cccc(Cl)c2)cnn1-c1cccc(C(F)(F)F)c1	58.5*	31.2*	34.1%	66.3%
COCCCn1c(=S)[nH]c2c(sc3ccccc32)c1=O	16.3	28.9*	18.5%	10.4µM*
O=C(/C=C/c1ccco1)NCCc1ccccc1	81.2*	47.3*	99.5%	?
O=C(c1ccccc1)c1nn(-c2ccc(Cl)cc2)c(=O)cc1C(F)(F)F	32.9*	12.9*	?	?

From PubChem
